Compounds with a hit are over-represented: about 3.3% of the library has one in this group of screens.
AmpC no deterg – inhibitors of E. coli AmpC beta-lactamase without detergent; P00811; Potency, µM (highest dose often 57.1 µM), without a hit: at the top dose activity change, negative = inhibition, hits mostly inhibitors; 330,000 compounds, 0.52% hits; AmpC nitrocefin hydrolysis, absorbance 480 nm, 0.0001% Triton;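 also: plate controls were no compound for no effect and no enzyme for full effect; nearly all actives have a fitted effect of over 20% in size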
Target sequence (P00811 whole entry, looked up): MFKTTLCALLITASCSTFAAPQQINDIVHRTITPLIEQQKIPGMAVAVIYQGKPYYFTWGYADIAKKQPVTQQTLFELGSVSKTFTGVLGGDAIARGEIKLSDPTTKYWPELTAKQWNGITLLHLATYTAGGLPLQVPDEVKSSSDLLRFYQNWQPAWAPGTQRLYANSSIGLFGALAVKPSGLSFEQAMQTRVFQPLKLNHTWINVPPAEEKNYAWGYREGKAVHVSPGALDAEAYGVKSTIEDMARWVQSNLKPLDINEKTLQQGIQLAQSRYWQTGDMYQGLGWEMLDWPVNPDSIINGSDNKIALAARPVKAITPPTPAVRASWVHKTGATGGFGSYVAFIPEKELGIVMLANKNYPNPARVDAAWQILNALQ
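AmpC (5.3 nM in the dispensed reagent) in 20 mM phosphate pH 7.0 with 0.01% (detergent screen) or 0.0001% Triton X-100 was preincubated with compounds for 15 min at room temperature. Nitrocefin was then added from an 800 uM solution, and hydrolysis was followed at 480 nm.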
Sm TGR inh – inhibitors of Schistosoma mansoni thioredoxin glutathione reductase. Q962Y6. purified TGR, DTNB reduction, TNB absorbance 405 nm. Potency, µM (doses to about 114 µM), inactives show at the highest dose activity change, negative = inhibition, most hits filed as inhibitors. 360,000 compounds, 3% hits; also: nearly all actives have a fitted effect of over 60% in size
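TGR 20 nM + NADPH 100 uM (dispensed conc.), cpd preinc 15 min RT; start with NADPH (500 uM addition) then DTNB (15 mM addition). Kinetic TNB absorbance, 405 nm filter. Four-parameter Hill fit across titration.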
AmpC detergent – inhibitors of E. coli AmpC beta-lactamase with detergent | AmpC hydrolysis of nitrocefin, absorbance 480 nm, 0.01% Triton | Potency, µM (highest dose often 114 µM), inactives show at the top dose activity change, negative = inhibition, hits mostly inhibitors | 370,000 compounds, 0.041% hits | AID 485294;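 also: 0% = no-compound wells and -100% = no-enzyme wells; nearly all actives have a fitted effect of over 25% in size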
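AmpC (5.3 nM in the dispensed reagent) in 20 mM phosphate pH 7.0 with 0.01% (detergent screen) or 0.0001% Triton X-100 was preincubated with compounds for 15 min at room temperature. Nitrocefin was then added from an 800 uM solution, and hydrolysis was followed at 480 nm.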
* = called active by the depositor; u = inconclusive; x = no result given. Calls follow the shape of the dose curve; as a rule, active = well fitted curve in the direction sought with a large enough effect; inconclusive = small, poorly fitted or top-dose-only effect, or another doubt; inactive = no such curve, though single readings can be large; an effect the other way counts as inactive or inconclusive. Unless noted, % is scaled to controls: 0 for no effect and ±100 for the full control effect; potency is read from the fitted curve at half-maximal effect.

SMILES	AmpC no deterg	Sm TGR inh	AmpC detergent
Nc1ccccc1Nc1ccc([N+](=O)[O-])cc1[N+](=O)[O-]	-15%	-2%	u
NC(=S)Nc1cccc(O)c1	-4%	-2%	2%
CCN(CC)C(=O)N[C@H]1C[C@@H]2c3cccc4[nH]cc(c34)C[C@H]2N(C)C1	-14%	-10%	0%
CCOc1cc(/C=C(\C#N)C(N)=O)ccc1OS(=O)(=O)c1ccccc1	-15%	-12%	u
O=C(O)c1cccc(NC(=S)NC(=O)c2ccc(-c3ccc(Cl)cc3)o2)c1	-20%	20µM*	6%
Cc1ccc(S(=O)(=O)N2CCOCC2)cc1C(=O)NC1CCCC(C)C1C (stereo unspecified)	18%	-2%	-20%
CC(C)(C)C(=O)Nc1cccc(C(=O)OCc2cc(=O)n3nc(C4CC4)sc3n2)c1	x	2%	0%
COc1cc(/C=C(/C#N)C(=O)Nc2ccc(Cl)cc2)ccc1Oc1nc(Cl)ncc1F	-41%	-11%	1%
CCc1ccc(NC(=O)CN2C(=O)C3(SCC(=O)N3c3ccccc3)c3ccccc32)cc1 (stereo unspecified)	x	1%	1%
O=S(=O)(NCC(c1cccs1)S(=O)(=O)c1ccccc1)c1ccccc1 (stereo unspecified)	x	0.32µM*	0%
Oc1ccc2ccccc2c1/C=N/n1cnnc1	-19%	-17%	u
O=C(Nc1nnc(Cc2c[nH]c3ccccc23)s1)c1ccc(Cl)cc1Cl	-28%	1%	u
CN(C)c1ccc(NC(=O)C2C3C=CC(C3)C2C(=O)O)cc1 (stereo unspecified)	-17%	u	-4%
O=C1CC(c2ccco2)CC2=C1C=Nc1ccccc1N2 (stereo unspecified)	-4%	40µM*	20%
O=C(CN1CCN(Cc2ccc3c(c2)OCO3)CC1)NCC(F)(F)F	-2%	5%	-3%
O=C(CCl)Nc1cn(-c2ccccc2)nc1-c1ccc(F)cc1	-10%	32µM*	-5%
COCCn1cnc2c(c1=O)c1nc3ccccc3nc1n2/N=C/c1ccco1	-6%	45µM*	3%
O=[N+]([O-])c1cc(F)c(N2CCCC2)cc1N1CCNCC1	-17%	-25%	4%
O=C(c1ccccc1)C(CN1CCCC1)c1ccccc1 (stereo unspecified)	-8%	45µM*	2%
CC(=O)C1=NOC2C(=O)N(c3ccccc3)C(=O)C12 (stereo unspecified)	-15%	11µM*	-3%
COc1ccc(Oc2coc3c(CN4CCOCC4)c(O)ccc3c2=O)cc1	-16%	45µM*	3%
COc1ccc(OC)c([N+](=O)[O-])c1C(N)=O	-10%	79µM*	-3%
COc1ccccc1C(CNC(=O)c1ccco1)N1CCCC1 (stereo unspecified)	-3%	-18%	2%
COc1cccc(-c2cc(C(=O)Nc3ccc4c(c3)OCCO4)c3ccccc3n2)c1	-48%	-12%	-13%
CC(C)(CO)NC(=S)NCc1ccco1	-28%	25µM*	-1%
SMILES	AmpC no deterg	Sm TGR inh	AmpC detergent
COc1ccccc1CNS(=O)(=O)c1cc2c3c(c1)CCN3C(=O)CC2	-18%	-3%	-14%
O=C(CSc1nc2c(c(=O)[nH]1)CN(Cc1ccc3c(c1)OCO3)CC2)Nc1ccccc1Cl	x	1%	2%
O=C(O)c1ccc(CN2C(=O)c3cccc4c([N+](=O)[O-])ccc(c34)C2=O)cc1	-19%	18µM*	0%
C=CCNC(=O)CN(CCc1ccccc1)S(=O)(=O)c1ccccc1	23%	2%	-1%
CC1(NC(=O)Cc2ccc(S(=O)(=O)N3CCOCC3)s2)CCS(=O)(=O)C1 (stereo unspecified)	96%	-7%	u
CCC(C(=O)NCc1ccco1)N(C(=O)CNS(=O)(=O)c1ccccc1)c1ccc(F)cc1 (stereo unspecified)	-9%	6%	1%
CCOc1ccc(S(=O)(=O)Nc2ncn[nH]2)cc1	-12%	1%	-14%
CN(C)C(=O)Oc1ccc(Cl)c2ccccc12	12%	2%	u
C/C(CC(=O)Nc1cccnc1)=N\NC(=O)C(=O)Nc1cccc(C)c1	-50%	-11%	u
CC(C)(C)c1ccc(C(=O)NC(=S)NCC2CCCO2)cc1 (stereo unspecified)	-12%	u	2%
Cc1oc(-c2ccc(Cl)cc2)[n+]([O-])c1C	-15%	50µM*	-13%
Cc1nn(C(=O)c2ccc([N+](=O)[O-])cc2)c(C)c1Br	-19%	-3%	-11%
Cc1ccc(-n2nc(C)c(NC(=O)CCl)c2C)cc1C	-5%	22µM*	u
CCN1CCN(C(=S)NC(=O)c2cccs2)CC1	-5%	42%	-5%
